# ± gives the standard deviation of the averaged measurements.
# Experiments:
# Test in all cases: promoter activity interaction Z-score (Lux/OD deviation from empty-vector control); higher = stronger promoter induction by the compound
# [1] = tested on: E. coli BW25113 acrABp lux reporter
# Method in brief: (§1)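 Reporter strains of E. coli BW25113 grew at 37°C in 40 µl LB Lennox in 384-well plates. Readings of OD600 and luminescence were taken every 30 min over 12 h, integrated over 0–8 h (wild type) or 1–9 h (deletion strains), and wells below 10% of the median growth value were excluded. Scores are Z-transformed residuals of growth-normalised luminescence from a fit against a control.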
# [2] = tested on: E. coli BW25113 marRABp lux reporter
# Method in brief: as §1
# [3] = tested on: E. coli BW25113 micFp lux reporter
# Method in brief: as §1
# [4] = tested on: E. coli BW25113 ompFp lux reporter
# Method in brief: as §1
# [5] = tested on: E. coli BW25113 robp lux reporter
# Method in brief: as §1
# [6] = tested on: E. coli BW25113 soxSp lux reporter
# Method in brief: as §1
# [7] = tested on: E. coli BW25113 tolCp lux reporter
# Method in brief: as §1
# [8] = 0.28 µg/ml, genetic background: wild type
# [9] = 0.28 µg/ml, genetic background: ΔmarA
# [10] = 0.28 µg/ml, genetic background: Δrob
# [11] = 0.28 µg/ml, genetic background: ΔsoxS
# [12] = 0.56 µg/ml, genetic background: wild type
# [13] = 0.56 µg/ml, genetic background: ΔmarA
# [14] = 0.56 µg/ml, genetic background: Δrob
# [15] = 0.56 µg/ml, genetic background: ΔsoxS
# [16] = 1.1 µg/ml, genetic background: wild type
# [17] = 1.1 µg/ml, genetic background: ΔmarA
# [18] = 1.1 µg/ml, genetic background: Δrob
# [19] = 1.1 µg/ml, genetic background: ΔsoxS
# [20] = 2.2 µg/ml, genetic background: wild type
smiles,measurement,setting,value
CC[C@H]1OC(=O)[C@H](C)[C@@H](O[C@H]2C[C@@](C)(OC)[C@@H](O)[C@H](C)O2)[C@H](C)[C@@H](O[C@@H]2O[C@H](C)C[C@H](N(C)C)[C@H]2O)[C@](C)(O)C[C@@H](C)CN(C)[C@H](C)[C@@H](O)[C@]1(C)O [Azithromycin],promoter activity interaction Z-score,[1]; [8],0.612 ± 0.28
same,promoter activity interaction Z-score,[1]; [9],-0.667 ± 0.48
same,promoter activity interaction Z-score,[1]; [10],0.324 ± 0.28
same,promoter activity interaction Z-score,[1]; [11],0.489 ± 0.8
same,promoter activity interaction Z-score,[1]; [12],1.13 ± 0.12
same,promoter activity interaction Z-score,[1]; [13],0.048 ± 0.66
same,promoter activity interaction Z-score,[1]; [14],2.23 ± 0.08
same,promoter activity interaction Z-score,[1]; [15],3.66 ± 1.6
same,promoter activity interaction Z-score,[1]; [16],4.08 ± 1
same,promoter activity interaction Z-score,[1]; [17],6.35 ± 6.2
same,promoter activity interaction Z-score,[1]; [18],3.65 ± 1.2
same,promoter activity interaction Z-score,[1]; [19],4.28 ± 1.8
same,promoter activity interaction Z-score,[1]; [20],7.14 ± 1.1
same,promoter activity interaction Z-score,[2]; [8],0.645 ± 0.36
same,promoter activity interaction Z-score,[2]; [9],0.703 ± 1.2
same,promoter activity interaction Z-score,[2]; [10],0.528 ± 0.82
same,promoter activity interaction Z-score,[2]; [11],0.0278 ± 0.18
same,promoter activity interaction Z-score,[2]; [12],1.8 ± 0.42
same,promoter activity interaction Z-score,[2]; [13],1.75 ± 0.93
same,promoter activity interaction Z-score,[2]; [14],1.66 ± 0.88
same,promoter activity interaction Z-score,[2]; [15],3.09 ± 1.8
same,promoter activity interaction Z-score,[2]; [16],4.3 ± 0.46
same,promoter activity interaction Z-score,[2]; [17],4.49 ± 2
same,promoter activity interaction Z-score,[2]; [18],2.983 ± 0.0035
same,promoter activity interaction Z-score,[2]; [19],4.44 ± 2.6
same,promoter activity interaction Z-score,[3]; [8],0.698 ± 0.19
same,promoter activity interaction Z-score,[3]; [9],-0.163 ± 0.0028
same,promoter activity interaction Z-score,[3]; [10],0.125 ± 0.087
same,promoter activity interaction Z-score,[3]; [11],0.248 ± 0.093
same,promoter activity interaction Z-score,[3]; [12],0.273 ± 0.86
same,promoter activity interaction Z-score,[3]; [13],-0.14 ± 0.018
same,promoter activity interaction Z-score,[3]; [14],0.558 ± 0.35
same,promoter activity interaction Z-score,[3]; [15],-0.483 ± 0.018
same,promoter activity interaction Z-score,[3]; [16],-0.839 ± 0.87
same,promoter activity interaction Z-score,[3]; [17],-0.439 ± 0.056
same,promoter activity interaction Z-score,[3]; [18],0.39 ± 0.33
same,promoter activity interaction Z-score,[3]; [19],-0.925 ± 0.18
same,promoter activity interaction Z-score,[3]; [20],-1.39
same,promoter activity interaction Z-score,[4]; [8],0.438 ± 0.0074
same,promoter activity interaction Z-score,[4]; [9],-0.225 ± 0.85
same,promoter activity interaction Z-score,[4]; [10],0.663 ± 0.29
same,promoter activity interaction Z-score,[4]; [11],0.266 ± 1.3
same,promoter activity interaction Z-score,[4]; [12],1.95 ± 0.52
same,promoter activity interaction Z-score,[4]; [13],1.13 ± 0.094
same,promoter activity interaction Z-score,[4]; [14],3.25 ± 1.9
same,promoter activity interaction Z-score,[4]; [15],2.77 ± 0.12
same,promoter activity interaction Z-score,[4]; [16],0.0139 ± 0.62
same,promoter activity interaction Z-score,[4]; [17],0.739 ± 3.3
same,promoter activity interaction Z-score,[4]; [18],-0.756 ± 0.22
same,promoter activity interaction Z-score,[4]; [19],3.18 ± 1.5
same,promoter activity interaction Z-score,[5]; [8],-0.606 ± 0.46
same,promoter activity interaction Z-score,[5]; [9],-2.26 ± 0.22
same,promoter activity interaction Z-score,[5]; [10],-1.42 ± 0.052
same,promoter activity interaction Z-score,[5]; [11],-1.11 ± 0.5
same,promoter activity interaction Z-score,[5]; [12],-1.97 ± 0.83
same,promoter activity interaction Z-score,[5]; [13],-2.42 ± 0.28
same,promoter activity interaction Z-score,[5]; [14],-1.4 ± 0.26
same,promoter activity interaction Z-score,[5]; [15],-1.99 ± 0.19
same,promoter activity interaction Z-score,[5]; [16],-3.21 ± 1
same,promoter activity interaction Z-score,[5]; [17],-3.49 ± 0.67
same,promoter activity interaction Z-score,[5]; [18],-2.09 ± 0.15
same,promoter activity interaction Z-score,[5]; [19],-2.73 ± 0.21
same,promoter activity interaction Z-score,[5]; [20],-3.03
same,promoter activity interaction Z-score,[6]; [8],0.146 ± 0.018
same,promoter activity interaction Z-score,[6]; [9],-0.132 ± 0.027
same,promoter activity interaction Z-score,[6]; [10],0.101 ± 0.33
same,promoter activity interaction Z-score,[6]; [11],0.569 ± 0.9
same,promoter activity interaction Z-score,[6]; [12],0.342 ± 0.019
same,promoter activity interaction Z-score,[6]; [13],-0.134 ± 0.052
same,promoter activity interaction Z-score,[6]; [14],0.401 ± 0.02
same,promoter activity interaction Z-score,[6]; [15],1.917 ± 0.018
same,promoter activity interaction Z-score,[6]; [16],2.27 ± 0.33
same,promoter activity interaction Z-score,[6]; [17],1.16 ± 0.1
same,promoter activity interaction Z-score,[6]; [18],1.69 ± 0.21
same,promoter activity interaction Z-score,[6]; [19],2.06 ± 0.22
same,promoter activity interaction Z-score,[6]; [20],2.59 ± 1.8
same,promoter activity interaction Z-score,[7]; [8],1.23 ± 0.81
same,promoter activity interaction Z-score,[7]; [9],0.138 ± 0.034
same,promoter activity interaction Z-score,[7]; [10],0.66 ± 0.69
same,promoter activity interaction Z-score,[7]; [11],2.05 ± 0.54
same,promoter activity interaction Z-score,[7]; [12],1.21 ± 1.3
same,promoter activity interaction Z-score,[7]; [13],0.283 ± 0.058
same,promoter activity interaction Z-score,[7]; [14],1.89 ± 0.14
same,promoter activity interaction Z-score,[7]; [15],2.57 ± 1.3
same,promoter activity interaction Z-score,[7]; [16],3.44 ± 0.47
same,promoter activity interaction Z-score,[7]; [17],1.58 ± 1.8
same,promoter activity interaction Z-score,[7]; [18],4.99 ± 0.58
same,promoter activity interaction Z-score,[7]; [19],4.53 ± 2
same,promoter activity interaction Z-score,[7]; [20],5.2 ± 2.8

# Reference: the supplement of paper PMC12282887
